# Results published in article PMC5540273 (PLoS ONE, 2017).
# System: T1, p38-beta
# T1 construct: gene MAPK11
# Conditions: concentration: 1 μM, replicates: in singlicate; n = 1
# 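Further: KINOMEscan kinase panel screen.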
row,SMILES,%Inh
1,OCCOCCn1ccc2ncnc(Nc3ccc(Oc4cccc(Cl)c4)c(Cl)c3)c21,0%
2,Fc1cccc(COc2ccc(Nc3ncnc4cc[nH]c34)cc2Cl)c1,13%
3,CC(C)(C)OC(=O)NC1CCCN(c2cc(-c3ccc4c(N)n[nH]c4c3)nc(N)n2)C1 (centres unmarked) [GSK2286096],0%
4,Oc1ccc2ncnc(Nc3ccc(OCc4ccccc4)cc3)c2c1 [GI262866],0%
5,CC(C)N1CCC(n2cnc(-c3ccc(F)cc3)c2-c2ccnc(N)n2)CC1 [SB-223132],23%
6,O=C(Nc1ccccc1)Nc1ccc(Oc2ccc3nccn3n2)cc1,0%
7,COc1ccc(Nc2nccc(N3CCC(NC(=O)c4cccc(NC(C)=O)c4)C3)n2)cc1 (centres unmarked) [GSK1379732],0%
8,COC(=O)c1cccc(NC(=O)NCCNc2ccnc(Nc3ccc(F)cc3)n2)c1 [GSK1379883],0%
9,Clc1cccc(-c2nc(Nc3ccncc3)c3ccccc3n2)c1 [GW873004],0%
10,CNc1nccc(-c2c(-c3ccc(F)cc3)ncn2CCCN2CCOCC2)n1 [SB-222516],15%
11,Cl.c1ccc(Cn2ncc3cc(Nc4ncnc5ccccc45)ccc32)cc1 [GW273749],0%
12,C[C@@H]1CCN(C(=O)CO)C[C@@H]1N(C)c1ncnc2[nH]ccc12,5%
13,Nc1n[nH]c2nnc(-c3ccccc3)cc12 [SB-517389],0%
14,CCC(CC)(CC)n1cnc2c(N)ncnc21 [SKF-97620],8%
15,CCn1c(-c2ccncc2)nc2cnccc21 [SB-735216],11%
16,Cc1ccc(NC(=O)c2cccc(C#N)c2)cc1-c1ccc(C(=O)Nc2ccncc2)cc1 [GSK1398463],9%
17,Cc1cc(N2CCC(NS(=O)(=O)c3ccc(F)cc3)CC2)nc(Nc2cccc(C#N)c2)n1.O=C(O)C(F)(F)F [GSK1653537],0%
18,O=C(c1ccc(-c2cc(-c3c[nH]nc3-c3ccccn3)ccn2)cc1)N1CCCC1 [GW792479],20%

row,SMILES,%Inh
1,Cn1ccc2ncnc(Nc3ccc(Oc4cccc(Cl)c4)c(Cl)c3)c21,22%
2,Fc1ccc(-c2ncn(CCCNCc3ccccc3)c2-c2ccncc2)cc1,4%
3,Cn1cc(-c2ccc3c(c2)CCN3C(=O)Cc2cccc(C(F)(F)F)c2)c2c(N)ncnc21 [GSK2606414],0%
4,Cn1ccc2ncnc(Oc3ccc(NC(=O)Nc4cccnc4)c(Cl)c3)c21,0%
5,O=C(NCCCN1CCCC1=O)c1cnc(NCc2cc(Cl)ccc2Cl)nc1NC1CCNCC1,0%
6,Fc1cccc(COc2ccc(Nc3ncnc4sc(-c5ccc[nH]5)cc34)cc2Cl)c1 [GW707818],4%
7,COc1ccc(Nc2nccc(N3CCC(NC(=O)Nc4ccc5c(c4)OCO5)C3)n2)cc1 (centres unmarked) [GSK1379745],0%
8,O=C(Nc1n[nH]c2nc(-c3ccco3)c(Br)cc12)c1ccc(CN2CCCC2)cc1.O=C(O)[C@H](O)[C@@H](O)C(=O)O [SB-742352],0%
9,Nc1nc(-c2cccnc2)c(-c2ccnc3ccccc23)s1 [GW684083],0%
10,NC(=O)c1sc(-n2cnc3ccccc32)cc1OCc1ccccc1F [GSK1024306],1%
11,COc1cc2c(Nc3cccc(NC(=O)c4ccccc4)c3)ncnc2cc1OCCCN1CCOCC1 [GSK223810],89%
12,CSc1nn2c(=O)cc(N3CCOCC3)nc2n1Cc1cccc(Cl)c1Cl [GSK2347225],0%
13,FC(F)(F)c1ccc(-c2cc(-c3c[nH]nc3-c3ccccn3)ccn2)cc1 [GW599550],0%
14,COc1ccc(-c2oc3ncnc(N)c3c2-c2ccc(OC)cc2)cc1 [SB-589132],0%
15,c1ccc(-c2ccc3c(-c4ccnc(Nc5ccc6c(c5)OCCO6)n4)cnn3n2)cc1 [GW818941],0%
16,Clc1cc(Nc2ncnc3cc[nH]c23)ccc1OCc1ccccn1,26%
17,CC(C)(C)c1ccc(-n2cnc3c(N)ncnc32)cc1 [SKF-97263],0%
